Here are results for one sequence from article PMC7862700, “An all-to-all approach to the identification of sequence-specific readers for epigenetic DNA modifications on cytosine”.

What all share (test): DAPPL (digital affinity profiling via proximity ligation, sequencing); 10 mM Tris-HCl pH 7.5, 50 mM NaCl, 1 mM DTT, 4% glycerol, room temperature, 30 min; GST-TFs on glutathione beads, 16-mer random dsDNA library, 0.1% formaldehyde crosslink after washing; high values mean tight binding
The target of one experiment is T1, FLI1 (Homo sapiens, UniProt Q01543 1-452).
T1 sequence: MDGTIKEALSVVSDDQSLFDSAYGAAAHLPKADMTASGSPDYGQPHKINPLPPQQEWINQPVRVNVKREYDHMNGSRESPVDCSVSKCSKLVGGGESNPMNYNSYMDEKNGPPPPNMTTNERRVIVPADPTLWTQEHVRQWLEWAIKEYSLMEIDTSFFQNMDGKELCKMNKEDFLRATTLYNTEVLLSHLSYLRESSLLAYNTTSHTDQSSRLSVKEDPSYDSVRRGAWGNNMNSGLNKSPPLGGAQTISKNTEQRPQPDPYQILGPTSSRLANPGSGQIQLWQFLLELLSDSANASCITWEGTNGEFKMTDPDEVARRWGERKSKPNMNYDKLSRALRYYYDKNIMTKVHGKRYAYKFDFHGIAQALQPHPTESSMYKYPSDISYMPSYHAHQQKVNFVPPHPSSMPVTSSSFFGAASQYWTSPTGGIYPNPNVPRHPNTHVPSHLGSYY
As to conditions: protein: recombinant; tags: N-terminal GST; dsDNA, one strand shown. The procedure, abridged:
(§1)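 In yeast, human transcription factors were expressed with a GST fusion, then pulled down on glutathione beads and given DNA barcodes. Pooled with a tag-only sample, they were exposed to 200 nmole of a 16-mer random double-stranded DNA library (Tris/NaCl/DTT/glycerol buffer, room temperature, 30 min), washed, crosslinked with 0.1% formaldehyde, proximity-ligated using BsaI/T4 ligase for 1 h at 37 °C, PCR-amplified and read on an Illumina NextSeq500. Each hexamer's frequency of reads for a factor, divided by the matching frequency for the tag-only sample, gives the binding signal.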

The target of another experiment is T2, ELK1 (Homo sapiens, UniProt P19419 1-428).
T2 sequence: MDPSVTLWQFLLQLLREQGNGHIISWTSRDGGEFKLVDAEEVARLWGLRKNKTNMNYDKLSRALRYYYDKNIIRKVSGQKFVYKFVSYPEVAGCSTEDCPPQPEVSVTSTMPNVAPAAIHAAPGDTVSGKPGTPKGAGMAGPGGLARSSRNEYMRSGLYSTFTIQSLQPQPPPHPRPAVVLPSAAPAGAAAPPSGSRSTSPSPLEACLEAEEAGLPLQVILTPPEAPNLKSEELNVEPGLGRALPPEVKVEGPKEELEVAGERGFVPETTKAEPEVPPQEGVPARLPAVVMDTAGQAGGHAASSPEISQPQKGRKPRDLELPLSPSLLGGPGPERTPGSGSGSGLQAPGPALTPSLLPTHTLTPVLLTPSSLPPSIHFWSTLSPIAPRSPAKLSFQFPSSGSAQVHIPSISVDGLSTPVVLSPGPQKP
As to conditions: protein: recombinant; tags: N-terminal GST; dsDNA, one strand shown. Summed up: as §1

The next experiment addresses T3, GABPA (Homo sapiens, UniProt Q06546 1-454).
T3 sequence: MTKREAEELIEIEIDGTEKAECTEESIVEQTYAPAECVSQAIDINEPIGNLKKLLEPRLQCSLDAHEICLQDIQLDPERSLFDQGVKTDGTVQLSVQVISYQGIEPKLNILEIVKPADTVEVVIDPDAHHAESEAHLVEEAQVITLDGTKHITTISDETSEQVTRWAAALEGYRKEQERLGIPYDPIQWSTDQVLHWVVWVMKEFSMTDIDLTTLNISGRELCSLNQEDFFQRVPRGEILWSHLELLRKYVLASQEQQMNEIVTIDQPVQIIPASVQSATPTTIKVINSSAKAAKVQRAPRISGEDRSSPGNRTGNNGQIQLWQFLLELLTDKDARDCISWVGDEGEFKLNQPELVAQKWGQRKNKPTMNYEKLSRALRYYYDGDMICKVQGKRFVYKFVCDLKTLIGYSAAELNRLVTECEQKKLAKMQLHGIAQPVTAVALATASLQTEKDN
As to conditions: protein: recombinant; tags: N-terminal GST; dsDNA, one strand shown. The procedure, abridged: as §1

In a further experiment the target is T4, ERG (Homo sapiens, UniProt P11308 1-479).
T4 sequence: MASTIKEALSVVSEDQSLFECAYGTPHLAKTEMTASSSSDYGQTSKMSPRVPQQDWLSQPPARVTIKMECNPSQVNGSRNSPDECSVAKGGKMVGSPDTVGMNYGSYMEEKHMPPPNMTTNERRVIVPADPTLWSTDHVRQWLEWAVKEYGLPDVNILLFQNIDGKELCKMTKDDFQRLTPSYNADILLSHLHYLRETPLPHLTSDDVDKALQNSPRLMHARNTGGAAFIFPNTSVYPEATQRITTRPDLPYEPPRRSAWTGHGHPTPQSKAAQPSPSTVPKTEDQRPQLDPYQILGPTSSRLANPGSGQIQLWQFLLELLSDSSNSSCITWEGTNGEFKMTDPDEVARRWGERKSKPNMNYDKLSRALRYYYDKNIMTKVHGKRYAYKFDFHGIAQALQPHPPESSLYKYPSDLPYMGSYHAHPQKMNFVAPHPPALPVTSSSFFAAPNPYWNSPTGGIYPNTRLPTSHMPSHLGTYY
As to conditions: protein: recombinant; tags: N-terminal GST; dsDNA, one strand shown. The procedure, abridged:
as §1

The target of the next experiment is ELF1 (Homo sapiens, UniProt P32519 1-619). Particulars: protein: recombinant; tags: N-terminal GST; dsDNA, one strand shown. The procedure, abridged: as §1
Sequence of ELF1 (P32519 whole entry): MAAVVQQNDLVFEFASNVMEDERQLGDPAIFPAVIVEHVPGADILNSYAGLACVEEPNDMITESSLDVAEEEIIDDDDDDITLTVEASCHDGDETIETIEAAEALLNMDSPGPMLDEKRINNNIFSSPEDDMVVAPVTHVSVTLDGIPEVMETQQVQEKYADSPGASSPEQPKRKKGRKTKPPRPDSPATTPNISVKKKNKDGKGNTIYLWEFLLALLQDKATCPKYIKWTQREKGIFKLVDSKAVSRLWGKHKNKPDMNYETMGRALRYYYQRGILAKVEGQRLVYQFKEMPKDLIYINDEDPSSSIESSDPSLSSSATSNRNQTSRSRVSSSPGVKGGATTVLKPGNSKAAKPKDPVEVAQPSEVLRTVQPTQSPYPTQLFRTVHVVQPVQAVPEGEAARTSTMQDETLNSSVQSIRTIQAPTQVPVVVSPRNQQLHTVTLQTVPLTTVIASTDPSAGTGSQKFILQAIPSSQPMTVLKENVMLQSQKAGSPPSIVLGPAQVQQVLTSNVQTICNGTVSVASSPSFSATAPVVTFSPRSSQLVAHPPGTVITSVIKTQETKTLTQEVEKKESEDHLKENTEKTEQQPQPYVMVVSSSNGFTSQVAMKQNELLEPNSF
The next experiment concerns the target T5, EHF (Homo sapiens, UniProt Q9NZC4 1-300).
T5 sequence: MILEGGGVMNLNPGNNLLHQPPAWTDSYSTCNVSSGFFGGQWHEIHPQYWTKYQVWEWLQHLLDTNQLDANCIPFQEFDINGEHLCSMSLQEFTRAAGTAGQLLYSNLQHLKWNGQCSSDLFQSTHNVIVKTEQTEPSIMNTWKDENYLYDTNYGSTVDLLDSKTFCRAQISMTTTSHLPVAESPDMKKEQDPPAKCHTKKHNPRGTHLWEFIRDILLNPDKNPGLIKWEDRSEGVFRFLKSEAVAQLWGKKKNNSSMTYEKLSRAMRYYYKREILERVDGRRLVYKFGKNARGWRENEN
As to conditions: protein: recombinant; tags: N-terminal GST; dsDNA, one strand shown. The procedure, abridged: as §1

A further experiment deals with SPI1 (Homo sapiens, UniProt P17947 1-270). As to conditions: protein: recombinant; tags: N-terminal GST; dsDNA, one strand shown. Summed up: as §1
In the next experiment the target is SPIB (Homo sapiens, UniProt Q01892 1-262). Particulars: protein: recombinant; tags: N-terminal GST; dsDNA, one strand shown. The procedure, abridged: as §1
Sequence of SPIB (Q01892 whole entry): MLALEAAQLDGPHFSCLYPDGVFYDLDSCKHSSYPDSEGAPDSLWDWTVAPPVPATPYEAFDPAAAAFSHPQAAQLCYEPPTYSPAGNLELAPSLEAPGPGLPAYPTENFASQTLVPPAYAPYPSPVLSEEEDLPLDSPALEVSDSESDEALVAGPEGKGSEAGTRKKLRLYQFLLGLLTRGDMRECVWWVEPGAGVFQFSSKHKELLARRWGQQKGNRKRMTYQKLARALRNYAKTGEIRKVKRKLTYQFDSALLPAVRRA
The next experiment has as its target T6, ELK3 (Homo sapiens, UniProt P41970 1-407).
T6 sequence: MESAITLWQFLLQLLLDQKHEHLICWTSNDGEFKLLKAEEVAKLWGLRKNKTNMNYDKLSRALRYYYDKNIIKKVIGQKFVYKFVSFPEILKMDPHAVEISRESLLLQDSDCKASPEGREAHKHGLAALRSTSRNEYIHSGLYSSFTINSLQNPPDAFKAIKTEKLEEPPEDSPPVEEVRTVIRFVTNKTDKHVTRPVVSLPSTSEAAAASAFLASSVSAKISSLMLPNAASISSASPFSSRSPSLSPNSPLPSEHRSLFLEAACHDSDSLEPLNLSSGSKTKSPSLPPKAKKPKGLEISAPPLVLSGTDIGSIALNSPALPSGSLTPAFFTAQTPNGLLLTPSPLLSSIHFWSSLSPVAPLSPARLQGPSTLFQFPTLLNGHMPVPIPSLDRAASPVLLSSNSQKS
Particulars: protein: recombinant; tags: N-terminal GST; dsDNA, one strand shown. The procedure, abridged:
as §1

For another experiment, the target named is T7, FEV (Homo sapiens, UniProt Q99581 1-238).
T7 sequence: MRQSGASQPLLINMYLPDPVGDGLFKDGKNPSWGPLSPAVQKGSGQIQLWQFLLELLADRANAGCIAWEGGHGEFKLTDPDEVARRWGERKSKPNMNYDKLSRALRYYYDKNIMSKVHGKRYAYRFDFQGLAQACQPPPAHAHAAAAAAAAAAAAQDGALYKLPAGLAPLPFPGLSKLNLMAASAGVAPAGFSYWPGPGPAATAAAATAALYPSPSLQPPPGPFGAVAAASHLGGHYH
Particulars: protein: recombinant; tags: N-terminal GST; dsDNA, one strand shown. The procedure, abridged: as §1

In a further experiment the target is ETV5 (Homo sapiens, UniProt P41161 1-510). As to conditions: protein: recombinant; tags: N-terminal GST; dsDNA, one strand shown. Summed up: as §1
Sequence of ETV5 (P41161 whole entry): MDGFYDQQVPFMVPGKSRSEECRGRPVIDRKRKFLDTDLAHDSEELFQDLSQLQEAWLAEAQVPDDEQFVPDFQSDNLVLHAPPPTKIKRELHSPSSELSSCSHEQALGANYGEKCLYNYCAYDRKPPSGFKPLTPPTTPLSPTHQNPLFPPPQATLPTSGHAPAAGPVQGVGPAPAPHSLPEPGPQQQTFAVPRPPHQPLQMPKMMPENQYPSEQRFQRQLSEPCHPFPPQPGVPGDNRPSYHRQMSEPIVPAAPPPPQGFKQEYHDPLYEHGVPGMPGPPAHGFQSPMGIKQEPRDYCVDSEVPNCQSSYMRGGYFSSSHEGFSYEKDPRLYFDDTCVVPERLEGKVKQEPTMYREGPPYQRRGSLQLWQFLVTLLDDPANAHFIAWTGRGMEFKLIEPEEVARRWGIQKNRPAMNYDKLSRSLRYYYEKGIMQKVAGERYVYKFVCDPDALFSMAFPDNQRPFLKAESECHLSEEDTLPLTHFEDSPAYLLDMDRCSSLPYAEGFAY
A further experiment has as its target HSF1 (Homo sapiens, UniProt Q00613 1-529). As to conditions: protein: recombinant; tags: N-terminal GST; chain copies: 3; dsDNA, one strand shown. Summed up:
as §1

Another experiment has as its target T8, SPIC (Homo sapiens, UniProt Q8N5J4 1-248).
T8 sequence: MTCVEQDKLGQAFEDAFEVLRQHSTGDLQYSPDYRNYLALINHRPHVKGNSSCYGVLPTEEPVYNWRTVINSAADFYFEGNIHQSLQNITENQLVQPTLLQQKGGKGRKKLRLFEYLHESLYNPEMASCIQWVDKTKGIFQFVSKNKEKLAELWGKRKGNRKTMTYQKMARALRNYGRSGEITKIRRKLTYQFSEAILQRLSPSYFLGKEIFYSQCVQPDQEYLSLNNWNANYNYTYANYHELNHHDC
As to conditions: protein: recombinant; tags: N-terminal GST; dsDNA, one strand shown. The procedure, abridged:
as §1

The target in another experiment is ELF4 (Homo sapiens, UniProt Q99607 1-663). As to conditions: protein: recombinant; tags: N-terminal GST; dsDNA, one strand shown. Summed up: as §1
Sequence of ELF4 (Q99607 whole entry): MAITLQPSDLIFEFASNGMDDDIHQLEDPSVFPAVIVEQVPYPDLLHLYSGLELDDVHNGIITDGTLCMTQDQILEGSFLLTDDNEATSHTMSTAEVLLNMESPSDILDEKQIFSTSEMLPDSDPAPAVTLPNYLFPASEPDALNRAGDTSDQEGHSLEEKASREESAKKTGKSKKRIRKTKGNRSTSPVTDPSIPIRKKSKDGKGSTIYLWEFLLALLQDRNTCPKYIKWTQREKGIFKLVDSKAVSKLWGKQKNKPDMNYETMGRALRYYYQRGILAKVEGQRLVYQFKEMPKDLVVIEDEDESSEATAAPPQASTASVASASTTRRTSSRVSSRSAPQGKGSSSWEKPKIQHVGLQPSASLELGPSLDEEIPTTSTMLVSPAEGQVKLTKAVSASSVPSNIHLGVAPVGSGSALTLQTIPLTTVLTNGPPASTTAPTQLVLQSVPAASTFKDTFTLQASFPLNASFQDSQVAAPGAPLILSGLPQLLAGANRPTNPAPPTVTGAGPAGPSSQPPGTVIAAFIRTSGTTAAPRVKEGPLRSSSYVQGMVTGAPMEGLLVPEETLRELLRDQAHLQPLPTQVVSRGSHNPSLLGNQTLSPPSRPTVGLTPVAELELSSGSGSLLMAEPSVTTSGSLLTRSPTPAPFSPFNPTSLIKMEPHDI
Another experiment addresses T9, ELK4 (Homo sapiens, UniProt P28324-2 1-405).
T9 sequence: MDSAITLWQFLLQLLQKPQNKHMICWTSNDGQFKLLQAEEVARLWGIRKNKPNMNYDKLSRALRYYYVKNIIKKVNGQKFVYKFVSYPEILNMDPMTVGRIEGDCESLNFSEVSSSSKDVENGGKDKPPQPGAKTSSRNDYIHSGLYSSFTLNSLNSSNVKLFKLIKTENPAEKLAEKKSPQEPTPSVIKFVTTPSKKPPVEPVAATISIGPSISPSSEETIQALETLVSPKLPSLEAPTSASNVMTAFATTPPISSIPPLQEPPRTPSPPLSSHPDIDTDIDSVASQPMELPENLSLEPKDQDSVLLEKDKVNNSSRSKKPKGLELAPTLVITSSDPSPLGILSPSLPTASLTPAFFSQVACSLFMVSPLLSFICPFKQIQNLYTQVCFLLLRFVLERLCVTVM
As to conditions: protein: recombinant; tags: N-terminal GST; dsDNA, one strand shown. Summed up: as §1

Another experiment deals with T10, ETV2 (Homo sapiens, UniProt O00321 1-342).
T10 sequence: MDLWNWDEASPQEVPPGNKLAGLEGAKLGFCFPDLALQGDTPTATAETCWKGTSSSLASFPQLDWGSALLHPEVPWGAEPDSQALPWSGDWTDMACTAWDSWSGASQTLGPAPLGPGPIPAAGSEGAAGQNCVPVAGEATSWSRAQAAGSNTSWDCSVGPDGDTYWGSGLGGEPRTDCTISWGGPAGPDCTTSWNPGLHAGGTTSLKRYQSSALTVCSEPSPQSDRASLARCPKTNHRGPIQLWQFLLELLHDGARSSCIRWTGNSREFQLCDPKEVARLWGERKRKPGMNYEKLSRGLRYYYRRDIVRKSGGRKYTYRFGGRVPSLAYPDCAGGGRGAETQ
Particulars: protein: recombinant; tags: N-terminal GST; dsDNA, one strand shown. Summed up:
as §1

The target in a further experiment is T11, ELF3 (Homo sapiens, UniProt P78545 1-371).
T11 sequence: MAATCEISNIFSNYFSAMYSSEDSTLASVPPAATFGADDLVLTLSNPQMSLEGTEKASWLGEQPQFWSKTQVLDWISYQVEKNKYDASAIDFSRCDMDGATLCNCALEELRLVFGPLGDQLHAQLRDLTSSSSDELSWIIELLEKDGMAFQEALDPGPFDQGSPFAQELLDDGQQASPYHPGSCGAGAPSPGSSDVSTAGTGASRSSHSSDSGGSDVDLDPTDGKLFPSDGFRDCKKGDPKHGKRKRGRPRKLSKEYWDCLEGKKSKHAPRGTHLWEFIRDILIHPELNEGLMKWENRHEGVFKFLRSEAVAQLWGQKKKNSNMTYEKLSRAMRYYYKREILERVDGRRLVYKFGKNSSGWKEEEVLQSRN
Particulars: protein: recombinant; tags: N-terminal GST; dsDNA, one strand shown. The procedure, abridged:
as §1

The target of another experiment is CRX (Homo sapiens, UniProt O43186 1-299). As to conditions: protein: recombinant; tags: N-terminal GST; dsDNA, one strand shown. Summed up: as §1
Sequence of CRX (O43186 whole entry): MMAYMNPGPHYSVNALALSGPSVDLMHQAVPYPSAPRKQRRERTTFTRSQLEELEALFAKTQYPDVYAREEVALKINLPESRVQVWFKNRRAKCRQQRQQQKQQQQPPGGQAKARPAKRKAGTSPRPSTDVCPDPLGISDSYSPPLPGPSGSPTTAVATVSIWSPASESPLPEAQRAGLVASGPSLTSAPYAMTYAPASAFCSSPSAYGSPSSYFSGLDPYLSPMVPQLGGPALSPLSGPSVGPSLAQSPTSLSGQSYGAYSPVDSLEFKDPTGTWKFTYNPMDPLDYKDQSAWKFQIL
The target of the next experiment is ETV1 (Homo sapiens, UniProt P50549 1-477). As to conditions: protein: recombinant; tags: N-terminal GST; dsDNA, one strand shown. The procedure, abridged: as §1
Sequence of ETV1 (P50549 whole entry): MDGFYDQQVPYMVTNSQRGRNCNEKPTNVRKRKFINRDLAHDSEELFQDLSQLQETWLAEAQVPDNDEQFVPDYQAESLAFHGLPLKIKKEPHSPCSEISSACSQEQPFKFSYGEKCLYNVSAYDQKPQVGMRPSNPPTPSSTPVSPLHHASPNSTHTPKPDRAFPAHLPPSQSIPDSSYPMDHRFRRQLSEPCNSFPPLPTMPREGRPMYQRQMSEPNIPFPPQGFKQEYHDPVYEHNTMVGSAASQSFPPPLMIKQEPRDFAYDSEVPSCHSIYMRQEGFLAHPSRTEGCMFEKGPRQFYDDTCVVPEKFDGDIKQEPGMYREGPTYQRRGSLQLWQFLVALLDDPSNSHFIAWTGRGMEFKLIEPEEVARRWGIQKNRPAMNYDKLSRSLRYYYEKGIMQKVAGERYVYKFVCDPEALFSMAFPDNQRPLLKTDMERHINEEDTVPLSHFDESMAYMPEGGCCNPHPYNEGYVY

Sequence of HSF1 (Q00613 whole entry): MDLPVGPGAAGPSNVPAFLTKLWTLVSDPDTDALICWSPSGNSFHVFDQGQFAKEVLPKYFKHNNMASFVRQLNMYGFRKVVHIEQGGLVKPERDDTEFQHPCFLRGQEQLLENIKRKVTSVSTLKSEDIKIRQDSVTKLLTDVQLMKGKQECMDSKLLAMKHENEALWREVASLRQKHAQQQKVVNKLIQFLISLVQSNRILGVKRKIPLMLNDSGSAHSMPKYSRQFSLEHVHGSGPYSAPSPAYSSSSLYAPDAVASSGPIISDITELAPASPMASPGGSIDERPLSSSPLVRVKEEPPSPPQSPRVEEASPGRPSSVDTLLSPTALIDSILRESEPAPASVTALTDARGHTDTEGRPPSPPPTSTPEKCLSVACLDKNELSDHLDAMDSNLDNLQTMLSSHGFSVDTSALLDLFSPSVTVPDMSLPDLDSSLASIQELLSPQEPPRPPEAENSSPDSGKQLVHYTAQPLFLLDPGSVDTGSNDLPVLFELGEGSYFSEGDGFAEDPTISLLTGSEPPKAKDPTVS

As for TCTAAC, the binding signal with FLI1 was 1.18 fold enrichment (6-mer frequency, TF over GST control); with ELK1 it was 1.28 fold enrichment (6-mer frequency, TF over GST control); with GABPA, 1.16 fold enrichment (6-mer frequency, TF over GST control); in the experiment with ERG, 1.22 fold enrichment (6-mer frequency, TF over GST control); with ELF1 it was 1.21 fold enrichment (6-mer frequency, TF over GST control); with EHF, 1.16 fold enrichment (6-mer frequency, TF over GST control). Further, the binding signal with SPI1 was 1.13 fold enrichment (6-mer frequency, TF over GST control); with SPIB, 1.19 fold enrichment (6-mer frequency, TF over GST control); with ELK3 it was 1.16 fold enrichment (6-mer frequency, TF over GST control); with FEV, 1.23 fold enrichment (6-mer frequency, TF over GST control); with ETV5 it was 1.21 fold enrichment (6-mer frequency, TF over GST control); with HSF1, 1.25 fold enrichment (6-mer frequency, TF over GST control). Also, the binding signal in the experiment with SPIC was 1.07 fold enrichment (6-mer frequency, TF over GST control); with ELF4, 1.22 fold enrichment (6-mer frequency, TF over GST control); in the experiment with ELK4, 1.2 fold enrichment (6-mer frequency, TF over GST control); with ETV2, 1.12 fold enrichment (6-mer frequency, TF over GST control); in the experiment with ELF3, 1.23 fold enrichment (6-mer frequency, TF over GST control); in the experiment with CRX, 1.24 fold enrichment (6-mer frequency, TF over GST control). For the same sequence, the binding signal with ETV1 is 1.16 fold enrichment (6-mer frequency, TF over GST control).
